Here are results for 26 molecules from PubChem BioAssay AID1347087 (National Center for Advancing Translational Sciences (NCATS), 2019).

The structures appear in SMILES notation. “And” between values parts separate entries of the source, which are not always exact repeats. Equal values may be shown once. Results filed as inconclusive are left out. The source made the active and inactive calls. Calls come from the whole dose curve.

The assay can be described thus: qHTS for Inhibitors of the Functional Ribonucleoprotein Complex (vRNP) of Lassa (LASV) Arenavirus: LASV Confirmatory Screen - GLuc reporter signal. To be noted: LASV minigenome vRNP, Gaussia luciferase reporter; series mostly up to 53.9 µM; activity, negative = inhibition: at the top concentration.
Regarding `O=C(CCCN1CCN(c2ccc(F)cc2)CC1)NC1c2ccccc2CSc2ccccc21` (stereo unspecified), the “activity, negative = inhibition” value was -7.57% (inactive).

For `FC(F)(F)c1ccc(C=Cc2nc(COc3ccc(CCCCn4ccnn4)cc3)co2)cc1`, the Potency is 0.0153 µM (active).

`CC[C@@H](C(=O)O)[C@@H]1O[C@@H]([C@@H](C)[C@H](O)[C@H](C)C(=O)[C@H](CC)[C@H]2O[C@]3(C=C[C@@H](O)[C@]4(CC[C@@](C)([C@H]5CC[C@](O)(CC)[C@H](C)O5)O4)O3)[C@H](C)C[C@@H]2C)[C@@H](C)C[C@@H]1C`: the Potency is 0.157 µM (active).

As to `CNCCCC1c2ccccc2C=Cc2ccccc21`, the Potency was 30.6 µM (active).

Turning to `CO/C=C(/C(=O)OC)c1ccccc1Oc1cc(Oc2ccccc2C#N)ncn1`, the Potency was 6.27 µM (active).

Take `C=C(C)C1Cc2c(ccc3c2OC2COc4cc(OC)c(OC)cc4C2C3=O)O1` (stereo unspecified): the Potency was 0.0217 µM (active).

As to `CCCCCC[C@H]1C(=O)O[C@H](C)[C@H](NC(=O)c2cccc(NC=O)c2O)C(=O)O[C@@H](C)[C@@H]1OC(=O)CC(C)C`, the Potency is 0.0306 µM (active).

`N#CC(=C(\N)Sc1ccccc1N)/C(C#N)=C(/N)Sc1ccccc1N`: the Potency was 0.0685 µM (active).

Regarding `Cc1cc(N)c2ccccc2[n+]1CCCCCCCCCC[n+]1c(C)cc(N)c2ccccc21`, the Potency is 1.37 µM (active).

For `C=C1CC[C@@H]2[C@](C)(CO)[C@H](O)CC[C@@]2(C)[C@@H]1/C=C/C1=CCOC1=O`, the Potency was 21.7 µM (active).

Take `Cc1cccc(-c2[nH]c(C(C)(C)C)nc2-c2ccc3c(c2)OCO3)n1`: the Potency is 3.43 µM (active).

For the molecule `Cc1ncc([N+](=O)[O-])n1CC(C)O` (stereo unspecified), the “activity, negative = inhibition” value was 5.76% (inactive).

As to `COC(=O)c1nc(Cl)c(Cl)nc1N`, the Potency is 4.85 µM (active).

In the case of `CCC[C@H](N[C@@H](C)C(=O)N1[C@@H]2CCCC[C@H]2C[C@H]1C(=O)O)C(=O)OCC`, the “activity, negative = inhibition” value is 10.2% (inactive).

Regarding `Nc1ccc([N+](=O)[O-])cc1O`, the Potency is 0.396 µM (active).

Consider `Cc1cc2c(C(C)C)c(O)c(O)c(C=O)c2c(O)c1-c1c(C)cc2c(C(C)C)c(O)c(O)c(C=O)c2c1O`, for which the Potency is 9.68 µM (active).

As for `O=C1c2ccccc2-n2c1nc1ccccc1c2=O`, the Potency is 2.43 µM (active).

`CCCCC/C(C=O)=C\c1ccccc1`: the “activity, negative = inhibition” value is -6.3% (inactive).

Regarding `C=C(C)[C@H]1Cc2c(ccc3c2O[C@@H]2COc4cc(OC)c(OC)cc4[C@@H]2C3=O)O1`, the Potency was 0.0306 µM (active).

`CC(C)(C)C1CCC(CC2=C(O)c3ccccc3C(=O)C2=O)CC1` (stereo unspecified): the Potency is 6.85 µM (active).

In the case of `CC1=C(C)C(=O)C(CCCCC#CCCCC#CCO)=C(C)C1=O`, the Potency is 24.3 µM (active).

As to `O=C(Nc1ccccc1)c1cc([N+](=O)[O-])ccc1Cl`, the Potency is 24.3 µM (active).

As to `COc1cccc(-c2ccc(NC(=O)C3=C(C(=O)O)CCC3)c(F)c2)c1`, the Potency was 6.85 µM (active).

For `CCCCCN=C(N)N/N=C/c1c[nH]c2ccc(OC)cc12`, the Potency is 8.63 µM (active).

Turning to `CC(O)C(O)[C@H]1CNc2nc(N)[nH]c(=O)c2N1` (stereo partly specified), the “activity, negative = inhibition” value was 11.1% (inactive).

With `COc1ccc(Cc2nccc3cc(OC)c(OC)cc23)cc1OC`, the Potency is 3.06 µM (active) and 3.85 µM (active).
